Results reported in PubChem BioAssay (EPA / NIEHS).
Results filed as inconclusive are left out. Active and inactive are the calls of the source. The calls were made as follows: active = hit-call score of the fitted dose curve at least 0.9, where 1 is the maximum; inconclusive = response in the unintended direction; inactive = score below 0.9.

Key:
[1] = TOX21_p53_BLA_p2_viability: Viability Assessment in the Tox21 HCT-116 p53 Agonism Beta-lactamase Assay, Phase 2 (AID 2283591);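 also: actives lower the ATP signal meaning cytotoxicity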
How it was run: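 HCT-116 p53-bla cells (4000/well) rested 5 h at 37C, then received compounds in DMSO (217-fold dilution) for 16 h at 37C, 5% CO2. After the CCF4 read, CellTiter-Glo was added; ATP luminescence was read after 30 min at room temperature.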

[2] = biological target: Cellular tumor antigen p53 (Homo sapiens) (UniProt P04637); assay: TOX21_p53_BLA_p2_ratio: Tox21 HCT-116 p53 Agonism Beta-lactamase Assay, Ratio, Phase 2 (AID 2283592)
How it was run: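 Ratio endpoint: beta-lactamase cleavage of CCF4-AM, blue (460 nm) over green (530 nm). HCT116 reporter line; 16 h treatment, 37C; substrate 2 h RT.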

[3] = TOX21_p53_BLA_p3_viability: Viability Assessment in the Tox21 HCT-116 p53 Agonism Beta-lactamase Assay, Phase 3 (AID 2283593);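 also: cells exposed to compound for 16 h before reading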
How it was run: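 HCT-116 cells (4000/well) rested 5 h at 37C, then got DMSO compounds by pin tool (217-fold dilution) for 16 h at 37C, 5% CO2. After the bla read, CellTiter-Glo was added and luminescence read at 30 min, room temperature.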

[4] = TOX21_p53_BLA_p4_viability: Viability Assessment in the Tox21 HCT-116 p53 Agonism Beta-lactamase Assay, Phase 4 (AID 2283597);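 also: hits lower the luminescence signal meaning cytotoxicity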
How it was run: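 Cytotoxicity was inferred from loss of CellTiter-Glo luminescence. HCT116 cells had been dosed with compounds after 5 h plating, incubated 16 h at 37C and 5% CO2, and exposed to the CCF4-AM substrate for 2 h.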

[5] = TOX21_p53_BLA_p5_viability: Viability Assessment in the Tox21 HCT-116 p53 Agonism Beta-lactamase Assay, Phase 5 (AID 2283600)
How it was run: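 Luciferase-coupled ATP quantitation of cells treated for 16 h (37C, 5% CO2) with test chemicals delivered in DMSO via a 217-fold dilution; 4000 cells/well; reagent incubated 30 min at room temperature before luminescence reading.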

[6] = biological target: Cellular tumor antigen p53 (Homo sapiens) (UniProt P04637); assay: TOX21_p53_BLA_p5_ratio: Tox21 HCT-116 p53 Agonism Beta-lactamase Assay, Ratio, Phase 5 (AID 2283599)
How it was run: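 HCT-116 cells carrying a p53-inducible beta-lactamase reporter were seeded at 4000 cells/well and dosed after 5 h with compound in DMSO (217-fold dilution). After 16 h at 37C, CCF4-AM substrate was added for 2 h, and the 460/530 nm emission ratio was scored as gain-of-signal versus DMSO.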

[7] = biological target: Cellular tumor antigen p53 (Homo sapiens) (UniProt P04637); assay: TOX21_p53_BLA_p4_ratio: Tox21 HCT-116 p53 Agonism Beta-lactamase Assay, Ratio, Phase 4 (AID 2283601)
How it was run: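 HCT116 cells carrying an inducible beta-lactamase reporter were plated at 4000 cells/well, rested 5 h, then exposed to compounds in DMSO (217-fold dilution) for 16 h at 37C. CCF4-AM substrate was loaded 2 h at room temperature; 460/530 nm emission ratio scored gain-of-signal versus DMSO.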

[8] = biological target: THRB (gene 7068) (UniProt P10828); assay: TOX21_TRB_BLA_Antagonist_Followup_ratio: Tox21 Thyroid Hormone Receptor beta Antagonism Beta-lactamase (BLA) Follow-Up Assay, Ratio (AID 2283958)
How it was run: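 Beta-lactamase reporter ratio (460/530 nm, CCF4-AM substrate, 2 h room temperature) was read in TRb-bla HEK293T cells after 18 h compound treatment (11 concentrations, triplicate) at 37C in 2% charcoal-stripped FBS medium. Loss of signal fitted against DMSO.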

[9] = TOX21_TRB_BLA_Antagonist_Followup_viability: Viability Assessment in the Tox21 Thyroid Hormone Receptor beta Antagonism Beta-lactamase (BLA) Follow-Up Assay (AID 2283961)
How it was run: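 HEK293T cells stably expressing GAL4-DBD/human TRβ-LBD with UAS-bla reporter, 3,000 cells/well in phenol red-free DMEM, 2% charcoal-stripped FBS. Compounds at 11 concentrations in triplicate, 18 h at 37C/5% CO2; viability by CellTiter-Glo luminescence after 30 min at room temperature.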

[10] = biological target: THRB (gene 7068) (UniProt P10828); assay: TOX21_TRB_COA_Antagonist_Followup_ratio: Tox21 Thyroid Hormone Receptor beta Antagonism through Coactivator Recruitment Follow-Up Assay, Ratio (AID 2283967)
How it was run: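 Coactivator (SRC-2) recruitment to purified GST-TRβ ligand-binding domain is monitored by terbium-to-fluorescein energy transfer, emission ratio 520:495 nm. DMSO wells define 0% and T3 wells 100% activity.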

[11] = TOX21_TR_RXR_BLA_Antagonist_Followup_viability: Viability Assessment in the Tox21 Thyroid Hormone Receptor beta Retinoid X Receptor alpha (RXRa) Antagonism Beta-lactamase (BLA) Follow-Up Assay (AID 2283979)
How it was run: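 RXRa-UAS-bla HEK293T cells seeded 2,500/well in phenol red-free DMEM with 2% charcoal-stripped FBS, attached 5 h, then exposed to compounds at 11 concentrations in triplicate for 16 h at 37C/5% CO2. Viability read by CellTiter-Glo ATP luminescence; bidirectional fit versus DMSO.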

[12] = TOX21_PR_BLA_Followup_Agonist_viability: Viability Assessment in the Tox21 HEK293 Progesterone Receptor (PR) Agonism Beta-lactamase Follow-Up Assay (AID 2283935);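 also: signal loss means lower viability so actives are cytotoxic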
How it was run: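 Run multiplexed with the beta-lactamase FRET read, this endpoint measures ATP by CellTiter-Glo luminescence (30 min, room temperature). PR-UAS-bla HEK293T cells received compound 6 hr after plating and were then incubated 16 hr at 37C in 2% stripped serum.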

[13] = TOX21_PR_BLA_Followup_Antagonist_viability: Viability Assessment in the Tox21 HEK293 Progesterone Receptor (PR) Antagonism Beta-lactamase Follow-Up Assay (AID 2283936);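 also: cells exposed to compound with R5020 agonist for 16 h; hits lower the luminescence signal meaning cytotoxicity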
How it was run: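 PR-UAS-bla HEK293T cells in medium with 2% charcoal-stripped FBS were treated with compounds plus R5020 for 16 hr at 37C. After the beta-lactamase read, CellTiter-Glo was added to the same wells and luminescence read after 30 min at room temperature.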

[14] = TOX21_PR_LUC_Followup_Antagonist_viability: Viability Assessment in the Tox21 HEK293 Progesterone Receptor (PR) Antagonism Luciferase Follow-Up Assay (AID 2283940)
How it was run: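 Viability counter-readout: cellular ATP measured by luciferase luminescence after 16 h compound exposure at 37C of HEK293-PR-A-luc cells, which had been cultured in charcoal-stripped serum and seeded 5 h beforehand.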

[15] = TOX21_PR_LUC_Followup_Agonist_viability: Viability Assessment in the Tox21 HEK293 Progesterone Receptor (PR) Agonism Luciferase Follow-Up Assay (AID 2283941);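 also: loss of signal means cytotoxicity so actives lower viability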
How it was run: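 Cytotoxicity counter-readout in the PR-A luciferase reporter line HEK293, with 16 h compound exposure at 37C after cells were cultured in charcoal-stripped serum. Cellular ATP quantified by CellTiter-Glo luminescence.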

Measured: AC50

Sequence of Cellular tumor antigen p53 (Homo sapiens) (P04637 whole entry, looked up): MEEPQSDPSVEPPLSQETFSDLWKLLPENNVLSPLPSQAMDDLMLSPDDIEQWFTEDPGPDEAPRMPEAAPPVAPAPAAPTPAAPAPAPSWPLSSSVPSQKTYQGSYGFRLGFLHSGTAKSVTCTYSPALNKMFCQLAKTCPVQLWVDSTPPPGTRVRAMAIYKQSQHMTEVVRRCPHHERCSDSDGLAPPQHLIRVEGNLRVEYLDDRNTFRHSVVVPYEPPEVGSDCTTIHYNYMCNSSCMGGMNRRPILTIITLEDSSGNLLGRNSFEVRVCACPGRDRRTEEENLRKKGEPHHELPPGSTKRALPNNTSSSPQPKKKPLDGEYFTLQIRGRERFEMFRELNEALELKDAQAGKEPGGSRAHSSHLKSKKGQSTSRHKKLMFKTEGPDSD
Sequence of THRB (gene 7068) (P10828 whole entry, looked up, the tested form may be a part): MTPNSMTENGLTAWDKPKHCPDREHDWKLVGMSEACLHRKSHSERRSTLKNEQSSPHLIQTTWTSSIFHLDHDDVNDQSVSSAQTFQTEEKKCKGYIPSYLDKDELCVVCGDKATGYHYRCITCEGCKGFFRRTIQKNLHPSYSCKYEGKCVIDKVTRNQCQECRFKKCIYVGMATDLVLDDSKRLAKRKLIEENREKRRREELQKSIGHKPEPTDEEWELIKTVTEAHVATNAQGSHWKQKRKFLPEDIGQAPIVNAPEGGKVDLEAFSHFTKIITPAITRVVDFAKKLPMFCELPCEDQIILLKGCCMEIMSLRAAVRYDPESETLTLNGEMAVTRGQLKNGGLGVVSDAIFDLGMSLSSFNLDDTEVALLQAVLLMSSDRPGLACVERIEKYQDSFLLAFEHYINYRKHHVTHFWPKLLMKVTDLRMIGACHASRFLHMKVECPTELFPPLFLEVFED

OC[C@H](Cc1cccc(O)c1)[C@H](CO)Cc1cccc(O)c1
inactive: [1] | [2] | [3] | [4] | [5]

c1ccc(CNCCNCc2ccccc2)cc1
inactive: [1] | [2] | [3] | [4] | [6] | [5] | [7]

O=C(O)c1ccc(OCCCOc2ccc(C(=O)O)cc2)cc1
inactive: [1] | [2] | [3] | [4] | [6] | [5] | [7]

C=CCONC(CCC)=C1C(=O)CC(C)(C)C(C(=O)OC)=C1O
inactive: [1] | [2] | [3] | [4] | [6] | [7]

NCCCC[C@H](NC(=O)[C@@H]1CCCN1C(=O)[C@@H]1CSSC[C@H](N)C(=O)N[C@@H](Cc2ccccc2)C(=O)N[C@@H](Cc2ccccc2)C(=O)N[C@@H](CCC(N)=O)C(=O)N[C@@H](CC(N)=O)C(=O)N1)C(=O)NCC(N)=O
inactive: [1] | [2] | [3] | [4] | [6] | [5] | [7]

CCCC[P+](C)(CCCC)CCCC
inactive: [1] | [2] | [3] | [4] | [6] | [5] | [7]

Cc1c(Nc2ncccc2C(=O)O)cccc1C(F)(F)F
not listed: [12] | [13] | [14] | [15]
inactive: all other assays above

CCN(CC)CCNC(=O)c1ccc(NS(C)(=O)=O)cc1
inactive: [1] | [2] | [3] | [4] | [5]

O=C(Nc1ccccc1)Nc1ccccc1
inactive: [1] | [2] | [3] | [4] | [5]

CC(C)N1CCN(c2ccc(OC[C@H]3CO[C@](Cn4cncn4)(c4ccc(Cl)cc4Cl)O3)cc2)CC1
inactive: [1] | [2] | [3] | [6] | [5] | [7]
active: [4] 10.3 µM

CC(=O)NO
inactive: [1] | [2] | [3] | [4] | [6] | [5] | [7]

CC(C(O)c1ccccc1)N(C)CCOC(c1ccccc1)c1ccccc1 (configuration not stated)
inactive: [1] | [2] | [3] | [5]
active: [4] 42.2 µM

CCCCCCCCCOC(=O)c1ccccc1C(=O)OCCCCCCCCC
inactive: [1] | [2] | [3] | [4] | [6] | [7]

CN1CCN(CCC=C2c3ccccc3Sc3ccc(S(=O)(=O)N(C)C)cc32)CC1
inactive: [1] | [2] | [3] | [6] | [5]
active: [4] 34.9 µM | [7] 43.7 µM

NC(N)=NC(=O)Cc1c(Cl)cccc1Cl
inactive: [1] | [2] | [3] | [4] | [6] | [5] | [7]

C[C@]12CCC(=O)C=C1[C@@H]1C[C@@H]1[C@H]1[C@@H]3[C@@H]4C[C@@H]4[C@@]4(CCC(=O)O4)[C@@]3(C)CC[C@@H]12
active: [2] 43.4 µM
not listed: [7] | [8] | [9] | [10] | [11]
inactive: all other assays above

O=C(O)c1ccc2cc(O)ccc2c1
inactive: [1] | [2] | [3] | [4] | [6] | [7]

CCOC(=O)NNc1ccc(N(CC)CC(C)O)nn1 (configuration not stated)
inactive: [1] | [2] | [3] | [4] | [6] | [5] | [7]

CCCCCCCCCCCC(=O)OC[C@@H](O)[C@H]1OC[C@H](OCCO)[C@H]1OCCO
inactive: [1] | [2] | [3] | [4] | [6] | [5] | [7]

Nc1nc(-c2ccccc2)c(Br)c(=O)[nH]1
inactive: [1] | [2] | [3] | [4] | [6] | [5] | [7]

C=Cc1ccccc1
inactive: [1] | [2] | [3] | [4] | [6] | [5] | [7]

c1ccncc1
inactive: [1] | [2] | [3] | [4] | [6] | [5] | [7]

CN(C)C/C=C(/c1ccc(Br)cc1)c1cccnc1
inactive: [1] | [2] | [3] | [4] | [6] | [5] | [7]

On1nnc2ccccc21
inactive: [1] | [2] | [3] | [4] | [6] | [5] | [7]

CC(C)Cc1ccc(CC(=O)O)cc1
inactive: [1] | [2] | [3] | [4] | [6] | [7]

O=C(c1ccccc1)c1ccc2n1CCC2C(=O)O (configuration not stated)
active: [7] 43.6 µM
inactive: [1] | [2] | [3] | [4] | [6]

CCCCCCCCCCCCCCCBr
inactive: [1] | [2] | [3] | [4] | [5]

CC(C)c1cc2c(cc1S(=O)(=O)O)[C@@]1(C)CCC[C@@](C)(C(=O)O)[C@@H]1CC2
inactive: [1] | [2] | [3] | [4] | [6] | [7]
